Source: PubChem (National Center for Advancing Translational Sciences (NCATS))
Rows were chosen to be rich in hits. Some 2.4% of all compounds tested hit in one or more screens of this group.
D2 antag = HTS Assay for Allosteric Antagonists of the Human D2 Dopamine Receptor: Primary Screen for Antagonists; inhibition, % at 10 µM; D(2) dopamine receptor (Homo sapiens), P14416; HEK293 TREx D2 cells, calcium flux, dopamine EC80; 340,000 tested, 2% active; AID 485344, 2010; in the data active = inhibition above about 30%; inactive = below that, where a call was filed; note: 0% is about no effect
Target sequence (P14416 whole entry, looked up): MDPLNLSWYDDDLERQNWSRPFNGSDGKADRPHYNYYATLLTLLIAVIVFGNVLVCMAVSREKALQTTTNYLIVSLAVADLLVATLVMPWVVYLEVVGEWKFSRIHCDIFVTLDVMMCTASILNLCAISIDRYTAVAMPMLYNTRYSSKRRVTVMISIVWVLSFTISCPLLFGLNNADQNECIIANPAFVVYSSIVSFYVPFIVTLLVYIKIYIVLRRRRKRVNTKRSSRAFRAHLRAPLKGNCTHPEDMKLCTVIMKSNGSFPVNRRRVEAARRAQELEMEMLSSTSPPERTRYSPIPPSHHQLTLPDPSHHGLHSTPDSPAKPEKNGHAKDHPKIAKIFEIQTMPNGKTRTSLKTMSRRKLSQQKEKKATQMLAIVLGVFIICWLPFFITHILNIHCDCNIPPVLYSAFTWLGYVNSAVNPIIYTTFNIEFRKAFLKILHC
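Measurement of antagonist activity uses fluorescent calcium dye in inducible HEK293 T-REx D2 cells: 10 s baseline, compound addition with 180 s read, EC80 dopamine addition with a further 180 s read.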
D2 PAM-1 = Beta-Arrestin HTS for Positive Allosteric Modulators of the Human D2 Dopamine Receptor: Potentiators | DiscoveRx D2 beta-arrestin cells, luminescence, 90 min; 100% = 57 uM dopamine signal | potentiation, % (test concentration not listed) | 360,000 tested, 0.23% active | D(2) dopamine receptor (Homo sapiens), P14416; in the data active = potentiation above about 50%; inconclusive = mostly about 30% to 49%
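PathHunter beta-arrestin assay in DiscoveRx D2 cells. Compounds were added with an EC20 of dopamine (50 nM final) for 90 min at 37 deg C. Luminescence was read 1 h after detection reagent, with 57 uM dopamine as the EC100 control.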
D2 ag-1 = HTS Assay for Allosteric Agonists of the Human D2 Dopamine Receptor: Primary Screen for Agonists; activation, % at 2 µM; HEK293 T-REx D2 cells, calcium flux agonist mode; 340,000 tested, 0.53% active; D(2) dopamine receptor (Homo sapiens), P14416;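 active = activation over 3 SD above normal in the single-dose calcium agonist read, cut at about 30% in these data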; note: 0% is about no effect
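Calcium-flux readout, 1 cycle/sec over 180 s following compound pin transfer, in inducible HEK293 Trex D2 cells (force-coupled); dopamine controls included. Positive calcium responses during this window marked compounds as potential agonists.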
D2 PAM-2 = HTS Assay for Positive Allosteric Modulators of the Human D2 Dopamine Receptor: Primary Screen for Potentiators. AID 485347, 2010. D(2) dopamine receptor (Homo sapiens), P14416. potentiation, % at 10 µM. 340,000 tested, 0.34% active. HEK293 T-REx D2, calcium flux, EC20 dopamine potentiation;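 active = potentiation over 3 SD above the plate norm, cut at about 30% in these data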; note: 0% is about no effect
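Potentiation of an EC20 dopamine calcium response is measured in a force-coupled, tetracycline-inducible Hek293 Trex D2 line. Compound-only kinetic reads over 180 s flag agonists before dopamine addition.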
D2 ag-2 = Beta-Arrestin HTS for Positive Allosteric Modulators of the Human D2 Dopamine Receptor: Agonists | D(2) dopamine receptor (Homo sapiens), P14416 | DiscoveRx PathHunter D2 beta-arrestin, luminescence, 90 min; 100% = 57 uM dopamine signal | activation, % (test concentration not listed) | 360,000 tested, 0.084% active; in the data active = activation above about 40%; inconclusive = between about 15% and that limit
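DiscoveRx PathHunter D2 beta-arrestin cells (2,100/well) attached overnight, then compound-stimulated 90 min at 37 C in HBSS/10 mM HEPES/0.1% Tween-20 buffer; beta-galactosidase complementation read by luminescence after 1 h at ambient temperature. Dopamine 57 uM final (EC100) as control.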
D3 ag = qHTS of D3 Dopamine Receptor Agonist: D3 Dopamine Receptor B-arrestin Agonist Confirmatory Assay | 2,300 tested, 4% active | shares compounds with D2 ag-1 | DiscoveRx D3 beta-arrestin cells, luminescence, 90 min | AID 720506, 2013 | Potency, µM (doses to about 76.9 µM), for inactives: top-dose activation, hits mostly activators;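 note: potency is the fitted concentration of half-maximal effect; 100% = dopamine control response; nearly all actives have a fitted effect of over 70% in size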
D2 ag-3 = qHTS of D3 Dopamine Receptor Agonist: D2 Dopamine Receptor B-arrestin Agonist Counterscreen; DiscoveRx PathHunter D2 beta-arrestin, luminescence, 90 min; response scale: percent relative to full dopamine signal; Potency, µM (highest dose often 76.9 µM), without a hit: at the top dose activation, actives largely listed as activators; 2,300 tested, 5.9% active; shares compounds with D2 ag-1; note: potency is the fitted concentration of half-maximal effect; % of control where 0% means no effect; nearly all actives have a fitted effect of over 70% in size
* = called active by the depositor; ? = inconclusive; · = no result given. Unless noted, calls come from the whole dose curve; as a rule, active = well fitted activation curve with a large enough effect; inconclusive = small, poorly fitted or top-dose-only effect; inactive = flat fitted curve, though single readings scatter.

SMILES	D2 antag	D2 PAM-1	D2 ag-1	D2 PAM-2	D2 ag-2	D3 ag	D2 ag-3
COc1ccc(Cn2c(C)nc3oc4cc(OC)ccc4c(=O)c3c2=O)cc1	72*	-38	0	-11	-6	·	·
CCN1CCN(c2ccc(S(=O)(=O)N3CCOCC3)cc2NC(=O)C(C)Oc2ccc(F)cc2)CC1 (stereo not given)	1	-7	0	8	4	-11%	-2%
O=C(c1ccco1)N1CCN(Cc2cccnc2)CC1	31*	16	70*	-14	?	?	?
Nc1ccc(-c2ncc(-c3ccccc3)o2)cc1	0	-4	-2	-4	2	·	·
Cc1cc(NC(=O)C(=O)NCCN2CCN(C(=O)c3cccs3)CC2)ccc1Br	27	-21	22	-10	0	28%	6%
CN1CCc2c(sc(/N=C/c3cc(C(C)(C)C)ccc3O)c2C#N)C1	90*	27	92*	-23	43*	20%	?
CC(=O)Nc1ccc(NC(=O)CCn2cnnn2)cc1	-23	2	1	1	1	·	·
CC(=O)N1CCN(CC(=O)Nc2sccc2C#N)CC1	8	0	0	14	-3	·	·
CCOc1ccc(CCNC(=O)c2cc3c(-c4ccccc4F)nn(C)c3s2)cc1OCC	·	·	0	5	·	·	·
Cc1c(Br)c([N+](=O)[O-])nn1C(C)C(=O)Nc1ccc2c(c1)OCO2 (stereo not given)	40*	-13	0	4	-2	·	·
CS(=O)(=O)c1ccc(C(=O)OC2CCOC2=O)cc1[N+](=O)[O-] (stereo not given)	6	-1	-2	-2	-2	·	·
Cc1ccc(NC(=O)c2nc[nH]c2C(=O)NC2CCN(C(=O)OC(C)(C)C)CC2)cc1	·	-8	·	·	-2	·	·
COc1ccc(NC(=O)Nc2cccc(OCc3cc(=O)n4cccc(C)c4n3)c2)c(OC)c1	·	·	0	-6	·	·	·
Fc1ccc(CN2CCN(c3ncccn3)CC2)cc1	84*	25	79*	-19	47*	-5%	?
Fc1ccc(F)c(CN2CCN(c3ncccn3)CC2)c1	79*	64*	64*	-22	78*	?	3.2µM*
O=C(CCN1CCN(c2ccccc2)CC1)NNC(=O)Cc1c(F)cccc1Cl	60*	-39	79*	-24	6	?	14%
CSc1cccc(CN2CCN(CCc3ccccc3)C(CCO)C2)c1 (stereo not given)	27	-42	0	-30	-2	·	·
COCCn1c(SCC(=O)Nc2ccc(F)c(Cl)c2)nc2c(oc3ccccc32)c1=O	·	·	0	11	·	·	·
COC(=O)c1cccc(-n2cnnn2)c1	-7	-14	0	-3	-4	·	·
Cc1oc(-c2ccccc2)nc1CNC(=O)NC1CCCCC1	·	·	2	4	·	·	·
Cc1cc(C2=NNC(=NCCc3ccccc3)SC2)c(C)n1CC1CCCO1 (stereo not given)	22	-17	22	-20	4	-11%	-1%
CC(C)/C=C/CN1CCC(Oc2ccc(C(=O)N3CCCC3)cc2)CC1	·	·	·	·	·	-7%	0%
Cc1ccc(C(=O)NC2CC3CCC(C2)N3Cc2ccco2)cc1 (stereo not given)	21	-36	0	-26	-3	·	·
